Myc binder: c-Myc (human) binding | P01106 | small molecule microarray, His-c-Myc binding, anti-His fluorescence | calls only | 17,000 tested, 1.5% active;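 active means spot fluorescence over background with P-value below 7% in all four replicate spots, showing protein binding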
STAT3 SMM: binders of human STAT3. P40763. Small molecule microarray, His-STAT3 binding, anti-His fluorescence. calls only. 17,000 tested, 0.2% active;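 active means compounds whose four printed spots each show fluorescence over background unusually high for their array block, chance value under 7%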
p53 PUMA act: restores mutant p53 pathway signaling in SW480 cells | AID 624151 | SW480 PUMA-promoter luciferase, p53 mutant reactivation | activation, % at 9.98 µM | 28,000 tested, 1.5% active; in the data active means activation above about 52%
p53 mut binder: binds human mutant p53 on microarray; small molecule microarray binding, anti-GST fluorescence; calls only; 17,000 tested, 0.4% active;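 active means compounds whose four printed spots each glow above background more than chance allows, each with a p-value under 7%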
NFkB binder: binds human NF-kappa-B p105 on microarray; P19838; calls only; 17,000 tested, 1.3% active; Small molecule microarray, anti-His fluorescence binding;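 active means spot fluorescence over background significantly raised, with a chance value under 7% in all four replicate spots of the compound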;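 further: probe protein is his-tagged human p50 processed subunit at 1 µg/ml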
Target sequence (P19838 1-433 limits assumed): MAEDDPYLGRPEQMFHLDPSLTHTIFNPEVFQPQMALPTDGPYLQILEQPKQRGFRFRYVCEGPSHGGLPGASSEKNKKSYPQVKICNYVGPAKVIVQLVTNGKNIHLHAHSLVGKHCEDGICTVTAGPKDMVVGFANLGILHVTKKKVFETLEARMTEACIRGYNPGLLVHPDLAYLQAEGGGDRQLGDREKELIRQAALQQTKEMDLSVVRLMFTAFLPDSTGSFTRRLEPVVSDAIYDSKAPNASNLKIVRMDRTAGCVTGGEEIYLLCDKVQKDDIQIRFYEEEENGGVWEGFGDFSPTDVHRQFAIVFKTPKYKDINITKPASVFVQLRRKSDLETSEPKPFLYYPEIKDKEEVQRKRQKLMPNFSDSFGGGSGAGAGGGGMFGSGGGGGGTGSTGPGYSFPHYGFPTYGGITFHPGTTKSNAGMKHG
Of the large screens only hits and unclear results are named; the others gave an inactive call. This is a sample that favours compounds with a hit; in the whole collection about 2.6% have one here.

CSc1cccc(NC(=O)CSc2nnc(-c3ccco3)n2C)c1	none (no result: Myc binder, STAT3 SMM, p53 mut binder, NFkB binder)
O=C(CSc1n[nH]c(-c2ccccc2)n1)Nc1cccc(C(F)(F)F)c1	none (no result: Myc binder, STAT3 SMM, p53 mut binder, NFkB binder)
Cc1ccc(NC(=O)c2ccc(OC(=O)CCN3C(=O)c4ccccc4C3=O)cc2)cc1	p53 PUMA act 102 (no result: Myc binder, STAT3 SMM, p53 mut binder, NFkB binder)
N#Cc1ccc(NC(=O)CCN2C(=O)c3ccccc3C2=O)cc1	none (no result: Myc binder, STAT3 SMM, p53 mut binder, NFkB binder)
CC(C)(C)[C@@H]1C=C(C(=O)O)O[C@H](OCc2ccc(CO)cc2)C1	NFkB binder active (no result: p53 PUMA act)
COc1cc(NC(=O)COc2cccc(C)c2)c(OC)cc1Cl	none (no result: Myc binder, STAT3 SMM, p53 mut binder, NFkB binder)
CC1=C(CO)C(=O)OC([C@@H](C)[C@H]2CCC3C4CC=C5C[C@@H](O[C@@H]6O[C@H](CO)[C@@H](O)[C@H](O)[C@H]6O)C[C@H](O)[C@]5(C)C4CC[C@@]32C)C1 (stereo partly drawn)	none
OC1c2ccccc2-c2c3c(cc4c2C1NCC4)OCO3 (stereo not drawn)	Myc binder active, NFkB binder active
C=CCOC(=O)[C@H]1[C@@H]2C(=O)O[C@@H](c3ccccc3)[C@@H](c3ccccc3)N2[C@@H](c2ccc(OCCOC(=O)[C@@H]3C[C@@H]4C(=O)NCC(=O)N4[C@@H]3c3ccc(O)cc3)cc2)[C@]12C(=O)Nc1ccccc12	NFkB binder active (no result: p53 PUMA act)
COc1ccc2nc(Nc3nc(C)c(CCC(C)C)c(=O)[nH]3)nc(C)c2c1	NFkB binder active
Cc1ccc(SCCCCSc2nc(C)cc(=O)[nH]2)cc1	none
CCOC(=O)CCCSc1nc2c(c(C(F)(F)F)c1C#N)CC(C)CC2 (stereo not drawn)	none
CN(CC(=O)N1CCC(C(N)=O)CC1)S(=O)(=O)c1ccc(F)cc1	none (no result: Myc binder, STAT3 SMM, p53 mut binder, NFkB binder)
COc1cc2c(cc1NC(=O)Cc1ccccc1[N+](=O)[O-])oc1ccccc12	p53 PUMA act 87 (no result: Myc binder, STAT3 SMM, p53 mut binder, NFkB binder)
CC(C)(C)C(=O)CSc1ncnc2sc3c(c12)CCCC3	p53 PUMA act 71 (no result: Myc binder, STAT3 SMM, p53 mut binder, NFkB binder)
COC(=O)C(CC#Cc1ccc2c(c1)[C@]1(C(=O)N2)[C@H](C(N)=O)[C@H]2C(=O)O[C@H](c3ccccc3)[C@H](c3ccccc3)N2[C@@H]1c1ccc(OCCO)cc1)C(=O)OC	none (no result: p53 PUMA act)
COc1cccc(-c2nn(C)c3sc(C(=O)N4CCCCCC4)cc23)c1	none (no result: Myc binder, STAT3 SMM, p53 mut binder, NFkB binder)
COc1ccc(OCC(=O)Nc2ccc(C)cc2[N+](=O)[O-])cc1	p53 PUMA act 136 (no result: Myc binder, STAT3 SMM, p53 mut binder, NFkB binder)
C=CCOC(=O)[C@H]1[C@@H]2C(=O)O[C@@H](c3ccccc3)[C@@H](c3ccccc3)N2[C@@H](c2ccc(OCCOC(=O)[C@@H]3C[C@@H]4C(=O)N[C@@H](Cc5ccccc5)C(=O)N4[C@@H]3c3ccc(O)cc3)cc2)[C@]12C(=O)Nc1ccccc12	none (no result: p53 PUMA act)
CCCC(NS(=O)(=O)c1ccc(C)cc1)C(=O)O (stereo not drawn)	Myc binder active
O=C(NCc1nc2ccccc2[nH]1)C1=C[C@@H](c2coc3ccccc3c2=O)C[C@@H](OCc2ccc(CO)cc2)O1	none (no result: p53 PUMA act)
COC(=O)C(CC#Cc1ccc2c(c1)[C@]1(C(=O)N2)[C@H](C(N)=O)[C@H]2C(=O)O[C@H](c3ccccc3)[C@H](c3ccccc3)N2[C@@H]1c1ccccc1OCCO)C(=O)OC	p53 mut binder active (no result: p53 PUMA act)
Cc1ccc2cc(S(=O)(=O)NCCC(=O)O)ccc2c1	Myc binder active
CCCN(CCC)CC1CCCCN1CCNC(=O)N1c2ccccc2C(=O)Nc2cccnc21 (stereo not drawn)	p53 mut binder active
O=C1O[C@H](c2ccccc2)[C@H](c2ccccc2)N2[C@H]1[C@@H](C(=O)N1CCCCCCC1)[C@]1(C(=O)Nc3ccc(C#CC4=CCCCC4)cc31)[C@H]2c1ccc(OCCO)cc1	Myc binder active, p53 mut binder active, NFkB binder active (no result: p53 PUMA act)
Cc1c(NC(=O)COc2ccc(Br)cc2)cccc1-c1nc2cc(Cl)ccc2o1	none (no result: Myc binder, STAT3 SMM, p53 mut binder, NFkB binder)
O=C(CSc1ncnc2sc3c(c12)CCCC3)N1CCc2ccccc21	none (no result: Myc binder, STAT3 SMM, p53 mut binder, NFkB binder)
C[C@@H]1CN([C@@H](C)CO)C(=O)c2cc(NC(=O)CCC(F)(F)F)ccc2O[C@@H](C)CCCCO[C@H]1CN(C)C(=O)CCC(F)(F)F	NFkB binder active
CC(C)n1cnc2c(Nc3cccc(Cl)c3)nc(NCCO)nc21	none

High-throughput results: PubChem BioAssay, Broad Institute
